From PubChem BioAssay (NCATS)
Results filed as inconclusive are left out. The source made the active and inactive calls. Calls follow the shape of the dose curve; as a rule, active = well fitted curve in the direction sought with a large enough effect; inconclusive = small, poorly fitted or top-dose-only effect, or another doubt; inactive = no such curve, though single readings can be large; an effect the other way counts as inactive or inconclusive.

Columns and labels:
[1] = Confirmation and Secondary Assay for Modulators of Hemoglobin Beta Chain Splicing at IVS2 654 locus (AID 910);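 also: HeLa cells stably carrying EGFP split by mutant beta-globin IVS2-654 intron; % of control where 0% means no effect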
Procedure, shortened: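 HeLa cells stably expressing EGFP interrupted by β-globin IVS2-654 intron, seeded overnight in Opti-MEM/2% FCS, then treated 2 days at 37 °C. Restored splicing read as total peak GFP intensity per well by laser scanning cytometry (488 nm excitation, 500–520 nm emission); 500 nM antisense PNA as control.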

[2] = qHTS assay for cell viability of HEK293 cells (AID 743288); conditions: ATP luminescence (CellTiter-Glo), 18 h; max response: hits give low values; also: % is scaled to controls: 0 for no effect and ±100 for the full control effect; nearly all actives have a fitted effect of over 50% in size
Procedure, shortened: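 Parental HEK293 cells, 2,000 per well, preincubated at least 5 h at 37 C, then exposed to compounds in DMSO for 18 h at 37 C. Viability by CellTiter-Glo ATP luminescence after 30 min at room temperature.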

[3] = qHTS assay for cell viability of the p53RE-bla HCT-116 cell line (AID 743292); also: % is scaled to controls: 0 for no effect and ±100 for the full control effect; nearly all actives have a fitted effect of over 55% in size
Procedure, shortened: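 CellSensor p53RE-bla HCT-116 cells, 4,000/well, preincubated 5 h at 37 C, then exposed to compounds in DMSO for 16 h at 37 C. Viability read as CellTiter-Glo luminescence (intracellular ATP) after 30 min at room temperature.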

N[C@@H](Cc1ccccc1)C(=O)O
inactive: outcome [1] | max response [2] 2.21% | Potency [3]
